# Test results reported in article PMC7862700, “An all-to-all approach to the identification of sequence-specific readers for epigenetic DNA modifications on cytosine”.
# Tests used:
# Experiment in all cases: DAPPL (digital affinity profiling via proximity ligation, sequencing); 10 mM Tris-HCl pH 7.5, 50 mM NaCl, 1 mM DTT, 4% glycerol, room temperature, 30 min; GST-TFs on glutathione beads, 16-mer random dsDNA library, 0.1% formaldehyde crosslink after washing; high values mean tight binding
# FEV = target: T1, FEV (Homo sapiens, UniProt Q99581 1-238); settings: protein: recombinant; tags: N-terminal GST; dsDNA, one strand shown
# T1 sequence: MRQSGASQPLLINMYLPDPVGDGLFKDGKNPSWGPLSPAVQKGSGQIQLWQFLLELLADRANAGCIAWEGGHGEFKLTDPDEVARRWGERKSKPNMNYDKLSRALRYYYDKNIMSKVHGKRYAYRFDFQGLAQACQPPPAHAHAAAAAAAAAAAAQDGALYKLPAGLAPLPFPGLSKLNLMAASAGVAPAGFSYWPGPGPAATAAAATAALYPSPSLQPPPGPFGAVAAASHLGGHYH
# How it was run: (§1)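 Binding signal is each hexamer's read frequency for a factor divided by its frequency in the tag-only sample. The factors were GST-fused human transcription factors from yeast, captured on glutathione beads, DNA-barcoded and pooled with that sample. Pools were incubated with 200 nmole of a random double-stranded 16-mer DNA library in Tris/NaCl/DTT/glycerol buffer at room temperature for 30 min, then washed, crosslinked with 0.1% formaldehyde, proximity-ligated with BsaI/T4 ligase (1 h, 37 °C), PCR-amplified and sequenced on an Illumina NextSeq500.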
# ETV5 = ETV5 (Homo sapiens, UniProt P41161 1-510); settings: protein: recombinant; tags: N-terminal GST; dsDNA, one strand shown
# How it was run: as §1
# HSF1 = HSF1 (Homo sapiens, UniProt Q00613 1-529); settings: protein: recombinant; tags: N-terminal GST; chain copies: 3; dsDNA, one strand shown
# How it was run: as §1
# SPIC = target: T2, SPIC (Homo sapiens, UniProt Q8N5J4 1-248); settings: protein: recombinant; tags: N-terminal GST; dsDNA, one strand shown
# T2 sequence: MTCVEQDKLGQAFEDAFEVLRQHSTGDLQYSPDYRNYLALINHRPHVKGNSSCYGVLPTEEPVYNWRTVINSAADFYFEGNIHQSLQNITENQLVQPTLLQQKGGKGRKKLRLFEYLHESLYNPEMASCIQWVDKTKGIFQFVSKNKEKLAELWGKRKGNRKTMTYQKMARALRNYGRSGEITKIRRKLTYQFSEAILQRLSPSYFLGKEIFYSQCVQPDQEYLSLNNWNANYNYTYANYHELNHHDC
# How it was run: as §1
# ELF4 = ELF4 (Homo sapiens, UniProt Q99607 1-663); settings: protein: recombinant; tags: N-terminal GST; dsDNA, one strand shown
# How it was run: as §1
# ELK4 = target: T3, ELK4 (Homo sapiens, UniProt P28324-2 1-405); settings: protein: recombinant; tags: N-terminal GST; dsDNA, one strand shown
# T3 sequence: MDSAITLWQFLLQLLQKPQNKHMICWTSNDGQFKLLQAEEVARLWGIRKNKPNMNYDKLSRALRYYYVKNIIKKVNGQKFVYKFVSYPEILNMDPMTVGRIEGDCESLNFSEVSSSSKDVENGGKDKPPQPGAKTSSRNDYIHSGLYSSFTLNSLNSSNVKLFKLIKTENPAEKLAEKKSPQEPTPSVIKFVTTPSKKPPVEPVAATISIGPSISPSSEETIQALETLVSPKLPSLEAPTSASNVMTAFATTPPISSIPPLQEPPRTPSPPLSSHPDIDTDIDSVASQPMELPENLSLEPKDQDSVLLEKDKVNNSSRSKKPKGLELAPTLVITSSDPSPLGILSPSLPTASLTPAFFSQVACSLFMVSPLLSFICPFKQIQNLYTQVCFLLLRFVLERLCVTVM
# How it was run: as §1
# ETV2 = target: T4, ETV2 (Homo sapiens, UniProt O00321 1-342); settings: protein: recombinant; tags: N-terminal GST; dsDNA, one strand shown
# T4 sequence: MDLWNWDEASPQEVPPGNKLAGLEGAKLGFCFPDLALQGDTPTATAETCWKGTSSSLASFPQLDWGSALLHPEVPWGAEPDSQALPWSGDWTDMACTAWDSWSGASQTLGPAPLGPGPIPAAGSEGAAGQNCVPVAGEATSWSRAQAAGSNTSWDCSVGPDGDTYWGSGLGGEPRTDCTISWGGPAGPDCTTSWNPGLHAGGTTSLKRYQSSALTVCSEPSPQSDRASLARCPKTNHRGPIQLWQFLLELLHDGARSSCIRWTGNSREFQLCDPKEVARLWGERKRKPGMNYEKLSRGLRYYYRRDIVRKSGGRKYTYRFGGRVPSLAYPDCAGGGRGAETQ
# How it was run: as §1
# ELF3 = target: T5, ELF3 (Homo sapiens, UniProt P78545 1-371); settings: protein: recombinant; tags: N-terminal GST; dsDNA, one strand shown
# T5 sequence: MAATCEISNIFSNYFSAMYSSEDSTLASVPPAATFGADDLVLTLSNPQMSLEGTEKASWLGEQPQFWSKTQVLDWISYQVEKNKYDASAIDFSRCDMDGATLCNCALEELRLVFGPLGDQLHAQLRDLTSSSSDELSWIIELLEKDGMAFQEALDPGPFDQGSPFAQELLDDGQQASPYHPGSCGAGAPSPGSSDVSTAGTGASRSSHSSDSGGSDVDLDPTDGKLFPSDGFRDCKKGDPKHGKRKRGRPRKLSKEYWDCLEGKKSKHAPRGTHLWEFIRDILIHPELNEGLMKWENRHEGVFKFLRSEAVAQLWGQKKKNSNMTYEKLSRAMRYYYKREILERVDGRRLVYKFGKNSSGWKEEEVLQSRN
# How it was run: as §1
# CRX = CRX (Homo sapiens, UniProt O43186 1-299); settings: protein: recombinant; tags: N-terminal GST; dsDNA, one strand shown
# How it was run: as §1
# ETV1 = ETV1 (Homo sapiens, UniProt P50549 1-477); settings: protein: recombinant; tags: N-terminal GST; dsDNA, one strand shown
# How it was run: as §1
# ERF = target: T6, ERF (Homo sapiens, UniProt P50548 1-548); settings: protein: recombinant; tags: N-terminal GST; dsDNA, one strand shown
# T6 sequence: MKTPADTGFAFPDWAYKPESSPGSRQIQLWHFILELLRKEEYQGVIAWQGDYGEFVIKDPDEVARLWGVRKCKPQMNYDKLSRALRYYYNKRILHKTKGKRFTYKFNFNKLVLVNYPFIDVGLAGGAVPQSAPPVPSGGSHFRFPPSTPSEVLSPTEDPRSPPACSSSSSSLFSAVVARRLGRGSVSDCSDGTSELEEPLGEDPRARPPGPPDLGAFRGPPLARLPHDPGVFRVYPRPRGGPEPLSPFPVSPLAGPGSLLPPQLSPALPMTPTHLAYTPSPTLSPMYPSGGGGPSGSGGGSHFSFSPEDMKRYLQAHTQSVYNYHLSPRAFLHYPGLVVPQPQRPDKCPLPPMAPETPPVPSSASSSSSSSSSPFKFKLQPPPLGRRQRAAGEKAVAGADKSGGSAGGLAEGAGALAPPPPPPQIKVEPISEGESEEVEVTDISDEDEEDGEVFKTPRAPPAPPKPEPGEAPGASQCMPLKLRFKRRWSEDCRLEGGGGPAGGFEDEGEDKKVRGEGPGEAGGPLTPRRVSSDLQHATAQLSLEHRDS
# How it was run: as §1
# ETV3L = target: T7, ETV3L (Homo sapiens, UniProt Q6ZN32 1-361); settings: protein: recombinant; tags: N-terminal GST; dsDNA, one strand shown
# T7 sequence: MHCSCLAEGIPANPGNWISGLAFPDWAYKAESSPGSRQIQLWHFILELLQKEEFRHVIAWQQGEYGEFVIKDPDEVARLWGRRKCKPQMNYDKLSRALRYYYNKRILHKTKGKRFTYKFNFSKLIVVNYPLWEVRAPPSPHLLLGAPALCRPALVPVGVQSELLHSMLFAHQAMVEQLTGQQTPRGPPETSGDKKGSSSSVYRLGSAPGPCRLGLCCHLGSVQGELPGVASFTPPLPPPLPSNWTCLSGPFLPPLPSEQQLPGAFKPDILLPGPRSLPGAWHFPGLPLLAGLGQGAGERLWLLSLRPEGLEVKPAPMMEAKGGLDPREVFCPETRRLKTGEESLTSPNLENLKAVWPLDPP
# How it was run: as §1
# ETS2 = target: T8, ETS2 (Homo sapiens, UniProt P15036 1-469); settings: protein: recombinant; tags: N-terminal GST; dsDNA, one strand shown
# T8 sequence: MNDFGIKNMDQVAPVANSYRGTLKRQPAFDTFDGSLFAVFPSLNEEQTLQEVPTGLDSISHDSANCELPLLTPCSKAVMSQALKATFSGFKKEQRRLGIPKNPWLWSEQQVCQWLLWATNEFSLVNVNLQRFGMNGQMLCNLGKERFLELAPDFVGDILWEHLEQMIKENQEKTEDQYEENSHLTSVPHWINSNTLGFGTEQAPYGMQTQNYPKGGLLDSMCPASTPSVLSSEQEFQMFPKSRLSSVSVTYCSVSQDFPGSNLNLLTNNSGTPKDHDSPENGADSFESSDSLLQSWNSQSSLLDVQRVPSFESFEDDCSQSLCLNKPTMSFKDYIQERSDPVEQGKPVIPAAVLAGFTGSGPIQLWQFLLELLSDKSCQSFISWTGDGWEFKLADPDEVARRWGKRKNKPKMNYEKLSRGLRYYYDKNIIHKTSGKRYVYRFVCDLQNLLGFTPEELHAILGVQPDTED
# How it was run: as §1
# SPDEF = target: T9, SPDEF (Homo sapiens, UniProt O95238 1-335); settings: protein: recombinant; tags: N-terminal GST; dsDNA, one strand shown
# T9 sequence: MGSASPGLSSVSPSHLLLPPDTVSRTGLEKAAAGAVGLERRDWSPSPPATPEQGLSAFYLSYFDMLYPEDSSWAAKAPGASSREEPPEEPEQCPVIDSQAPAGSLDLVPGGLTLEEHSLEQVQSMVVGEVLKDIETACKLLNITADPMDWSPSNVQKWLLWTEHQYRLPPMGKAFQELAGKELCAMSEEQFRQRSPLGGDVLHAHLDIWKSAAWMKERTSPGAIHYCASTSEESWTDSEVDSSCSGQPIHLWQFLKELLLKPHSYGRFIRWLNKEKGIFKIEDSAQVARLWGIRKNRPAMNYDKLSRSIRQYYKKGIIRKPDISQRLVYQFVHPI
# How it was run: as §1
# ETV7 = target: T10, ETV7 (Homo sapiens, UniProt Q9Y603 1-341); settings: protein: recombinant; tags: N-terminal GST; dsDNA, one strand shown
# T10 sequence: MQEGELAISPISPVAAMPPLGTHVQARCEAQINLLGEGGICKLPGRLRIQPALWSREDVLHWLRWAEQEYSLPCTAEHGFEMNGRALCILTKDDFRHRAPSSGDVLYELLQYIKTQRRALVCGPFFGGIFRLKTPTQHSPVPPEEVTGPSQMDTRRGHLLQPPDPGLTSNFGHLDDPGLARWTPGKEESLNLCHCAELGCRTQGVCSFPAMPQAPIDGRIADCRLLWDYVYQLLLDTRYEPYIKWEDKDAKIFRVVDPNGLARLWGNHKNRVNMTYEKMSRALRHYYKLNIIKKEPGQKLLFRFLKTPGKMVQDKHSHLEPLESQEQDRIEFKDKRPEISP
# How it was run: as §1
# ELF5 = target: T11, ELF5 (Homo sapiens, UniProt Q9UKW6-2 1-255); settings: protein: recombinant; tags: N-terminal GST; dsDNA, one strand shown
# T11 sequence: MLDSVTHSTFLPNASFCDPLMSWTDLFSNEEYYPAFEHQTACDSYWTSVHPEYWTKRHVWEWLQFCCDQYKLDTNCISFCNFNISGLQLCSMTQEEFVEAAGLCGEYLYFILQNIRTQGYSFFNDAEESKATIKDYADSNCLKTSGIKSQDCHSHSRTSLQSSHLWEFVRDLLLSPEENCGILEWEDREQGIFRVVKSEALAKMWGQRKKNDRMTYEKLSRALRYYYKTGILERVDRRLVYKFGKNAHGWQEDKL
# How it was run: as §1
# ETV3 = target: T12, ETV3 (Homo sapiens, UniProt P41162-2 1-143); settings: protein: recombinant; tags: N-terminal GST; dsDNA, one strand shown
# T12 sequence: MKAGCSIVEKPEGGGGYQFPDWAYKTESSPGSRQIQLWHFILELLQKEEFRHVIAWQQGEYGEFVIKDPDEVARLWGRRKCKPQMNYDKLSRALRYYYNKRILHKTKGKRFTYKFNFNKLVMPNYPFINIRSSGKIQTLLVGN
# How it was run: as §1
# ETV6 = ETV6 (Homo sapiens, UniProt P41212 1-452); settings: protein: recombinant; tags: N-terminal GST; dsDNA, one strand shown
# How it was run: as §1
# HSF1, sequence (Q00613 whole entry): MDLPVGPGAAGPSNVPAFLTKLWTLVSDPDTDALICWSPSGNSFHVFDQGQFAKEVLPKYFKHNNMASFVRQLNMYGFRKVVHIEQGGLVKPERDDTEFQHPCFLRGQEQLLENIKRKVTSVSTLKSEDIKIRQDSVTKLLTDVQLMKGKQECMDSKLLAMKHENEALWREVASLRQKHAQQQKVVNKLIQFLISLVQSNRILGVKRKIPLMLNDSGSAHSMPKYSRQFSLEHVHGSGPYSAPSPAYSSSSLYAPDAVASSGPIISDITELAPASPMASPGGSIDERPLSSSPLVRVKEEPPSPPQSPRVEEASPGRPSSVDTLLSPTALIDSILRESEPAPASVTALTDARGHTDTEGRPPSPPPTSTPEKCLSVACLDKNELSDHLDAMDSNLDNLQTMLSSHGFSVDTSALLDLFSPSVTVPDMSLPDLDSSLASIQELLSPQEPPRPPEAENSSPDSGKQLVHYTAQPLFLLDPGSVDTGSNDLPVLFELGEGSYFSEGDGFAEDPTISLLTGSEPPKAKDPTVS
# ETV1, sequence (P50549 whole entry): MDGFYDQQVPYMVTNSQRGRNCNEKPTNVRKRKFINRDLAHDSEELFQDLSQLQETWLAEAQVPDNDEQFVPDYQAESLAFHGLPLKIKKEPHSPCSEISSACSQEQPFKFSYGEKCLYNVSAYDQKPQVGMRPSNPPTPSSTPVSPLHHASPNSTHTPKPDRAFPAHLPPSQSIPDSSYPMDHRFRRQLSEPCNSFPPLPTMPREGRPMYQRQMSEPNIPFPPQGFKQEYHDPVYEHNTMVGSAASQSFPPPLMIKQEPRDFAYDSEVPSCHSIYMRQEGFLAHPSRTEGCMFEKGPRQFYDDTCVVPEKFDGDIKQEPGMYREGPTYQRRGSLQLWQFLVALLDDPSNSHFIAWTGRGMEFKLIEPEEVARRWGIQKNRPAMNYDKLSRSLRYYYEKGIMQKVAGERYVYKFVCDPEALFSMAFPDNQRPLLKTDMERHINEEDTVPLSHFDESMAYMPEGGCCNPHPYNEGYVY
# ETV6, sequence (P41212 whole entry): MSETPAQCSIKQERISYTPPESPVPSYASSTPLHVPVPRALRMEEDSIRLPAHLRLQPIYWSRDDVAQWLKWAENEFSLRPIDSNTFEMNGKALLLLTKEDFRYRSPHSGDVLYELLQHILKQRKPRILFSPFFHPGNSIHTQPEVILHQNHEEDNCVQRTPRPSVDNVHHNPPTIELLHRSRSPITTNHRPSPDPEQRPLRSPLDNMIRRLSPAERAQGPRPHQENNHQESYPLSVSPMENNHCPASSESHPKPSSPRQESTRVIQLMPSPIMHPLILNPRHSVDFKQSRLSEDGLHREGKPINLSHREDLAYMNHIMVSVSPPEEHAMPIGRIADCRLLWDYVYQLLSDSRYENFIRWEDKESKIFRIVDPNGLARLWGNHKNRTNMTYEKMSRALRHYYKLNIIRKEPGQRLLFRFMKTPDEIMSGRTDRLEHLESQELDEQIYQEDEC
# CRX, sequence (O43186 whole entry): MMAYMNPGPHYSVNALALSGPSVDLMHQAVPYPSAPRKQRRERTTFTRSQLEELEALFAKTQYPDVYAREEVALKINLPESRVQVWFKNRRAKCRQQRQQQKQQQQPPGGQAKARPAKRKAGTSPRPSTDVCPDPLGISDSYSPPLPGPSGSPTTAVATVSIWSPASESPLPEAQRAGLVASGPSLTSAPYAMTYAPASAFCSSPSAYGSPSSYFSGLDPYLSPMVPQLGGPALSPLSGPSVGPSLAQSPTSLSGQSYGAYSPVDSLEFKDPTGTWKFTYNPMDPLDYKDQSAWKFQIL
# ELF4, sequence (Q99607 whole entry): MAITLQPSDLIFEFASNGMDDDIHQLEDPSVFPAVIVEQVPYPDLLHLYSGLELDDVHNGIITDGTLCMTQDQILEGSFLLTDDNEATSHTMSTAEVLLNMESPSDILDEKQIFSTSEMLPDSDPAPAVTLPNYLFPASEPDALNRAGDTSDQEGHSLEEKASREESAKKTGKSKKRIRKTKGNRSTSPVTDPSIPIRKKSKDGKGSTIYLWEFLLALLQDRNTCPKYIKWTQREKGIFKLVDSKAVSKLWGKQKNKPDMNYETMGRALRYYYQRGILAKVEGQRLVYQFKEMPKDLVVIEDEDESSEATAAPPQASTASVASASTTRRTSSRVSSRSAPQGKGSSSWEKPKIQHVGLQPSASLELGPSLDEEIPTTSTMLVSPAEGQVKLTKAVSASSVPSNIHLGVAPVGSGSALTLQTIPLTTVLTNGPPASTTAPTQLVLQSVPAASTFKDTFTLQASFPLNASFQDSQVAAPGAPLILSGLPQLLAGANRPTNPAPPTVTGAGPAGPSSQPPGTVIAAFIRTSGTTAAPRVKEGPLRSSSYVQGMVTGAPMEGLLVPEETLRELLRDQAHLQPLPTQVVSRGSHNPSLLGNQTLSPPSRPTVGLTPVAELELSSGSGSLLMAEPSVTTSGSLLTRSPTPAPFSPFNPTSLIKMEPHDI
# ETV5, sequence (P41161 whole entry): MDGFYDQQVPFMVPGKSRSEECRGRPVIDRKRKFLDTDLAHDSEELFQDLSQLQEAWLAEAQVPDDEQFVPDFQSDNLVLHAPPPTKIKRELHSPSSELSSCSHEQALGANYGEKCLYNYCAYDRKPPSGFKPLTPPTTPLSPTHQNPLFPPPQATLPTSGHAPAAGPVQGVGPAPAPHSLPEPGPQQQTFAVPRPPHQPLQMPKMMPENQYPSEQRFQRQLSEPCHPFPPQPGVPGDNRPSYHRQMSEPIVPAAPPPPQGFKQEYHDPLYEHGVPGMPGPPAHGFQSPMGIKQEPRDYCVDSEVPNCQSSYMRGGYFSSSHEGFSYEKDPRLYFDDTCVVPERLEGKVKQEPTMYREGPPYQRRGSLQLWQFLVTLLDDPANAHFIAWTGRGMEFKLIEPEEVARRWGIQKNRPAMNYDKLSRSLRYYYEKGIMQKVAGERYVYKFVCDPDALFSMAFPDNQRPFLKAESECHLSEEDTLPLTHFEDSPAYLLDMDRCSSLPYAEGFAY
sequence,measurement,setting,value
ATCTAA,binding signal,FEV,"1.14 fold enrichment (6-mer frequency, TF over GST control)"
same,binding signal,ETV5,"1.15 fold enrichment (6-mer frequency, TF over GST control)"
same,binding signal,HSF1,"1.49 fold enrichment (6-mer frequency, TF over GST control)"
same,binding signal,SPIC,"1.13 fold enrichment (6-mer frequency, TF over GST control)"
same,binding signal,ELF4,"1.23 fold enrichment (6-mer frequency, TF over GST control)"
same,binding signal,ELK4,"1.24 fold enrichment (6-mer frequency, TF over GST control)"
same,binding signal,ETV2,"1.22 fold enrichment (6-mer frequency, TF over GST control)"
same,binding signal,ELF3,"1.12 fold enrichment (6-mer frequency, TF over GST control)"
same,binding signal,CRX,"1.83 fold enrichment (6-mer frequency, TF over GST control)"
same,binding signal,ETV1,"1.16 fold enrichment (6-mer frequency, TF over GST control)"
same,binding signal,ERF,"1.2 fold enrichment (6-mer frequency, TF over GST control)"
same,binding signal,ETV3L,"1.19 fold enrichment (6-mer frequency, TF over GST control)"
same,binding signal,ETS2,"1.2 fold enrichment (6-mer frequency, TF over GST control)"
same,binding signal,SPDEF,"1.11 fold enrichment (6-mer frequency, TF over GST control)"
same,binding signal,ETV7,"1.22 fold enrichment (6-mer frequency, TF over GST control)"
same,binding signal,ELF5,"1.17 fold enrichment (6-mer frequency, TF over GST control)"
same,binding signal,ETV3,"1.24 fold enrichment (6-mer frequency, TF over GST control)"
same,binding signal,ETV6,"1.17 fold enrichment (6-mer frequency, TF over GST control)"
